Values joined by “and” are separate entries in the source; they are usually repeats but may differ in a detail not shown here. Identical values can stand only once. Out of some 5,500 compounds screened, about 2,000 (36%) were called active. About 18% were inconclusive and are not listed. No stated cut-off is given here; in the data, active means normalized growth mostly below about 0.91 (no sharp cut-off); inconclusive means no clear call, values can overlap the other calls; inactive means mostly above about 0.92. This is one part of the list.
Assay: chemical genetic growth profiling, strain panel (AID 1159580);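 further: tested at 20 µM; growth read once vehicle control cultures reached saturation at 30 °C; 1 = growth at the plate median or of vehicle wells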
Conditions: growth OD
[1] = S. cerevisiae deletion strains, locus YAR019C, strain CDC15, stronger effect = lower value
[2] = S. cerevisiae deletion strains, locus YBL105C, strain PKC1, stronger effect = lower value
[3] = S. cerevisiae deletion strains, locus YBR135W, strain CKS1, stronger effect = lower value
[4] = S. cerevisiae deletion strains, locus YBR136W, strain MEC1, stronger effect = lower value
[5] = S. cerevisiae deletion strains, locus YBR160W, strain CDC28, stronger effect = lower value
[6] = S. cerevisiae deletion strains, locus YDL017W, strain CDC7, stronger effect = lower value
[7] = S. cerevisiae deletion strains, locus YDL028C, strain MPS1, stronger effect = lower value
[8] = S. cerevisiae deletion strains, locus YDL101C, strain DUN1, stronger effect = lower value
[9] = S. cerevisiae deletion strains, locus YDL108W, strain KIN28, stronger effect = lower value
[10] = S. cerevisiae deletion strains, locus YDL132W, strain cdc53, stronger effect = lower value
[11] = S. cerevisiae deletion strains, locus YDL214C, strain PRR2, stronger effect = lower value
[12] = S. cerevisiae deletion strains, locus YDR052C, strain DBF4, stronger effect = lower value
[13] = S. cerevisiae deletion strains, locus YDR054C, strain cdc34, stronger effect = lower value
[14] = S. cerevisiae deletion strains, locus YDR226W, strain ADK1, stronger effect = lower value
[15] = S. cerevisiae deletion strains, locus YDR477W, strain SNF1, stronger effect = lower value
[16] = S. cerevisiae deletion strains, locus YER123W, strain YCK3, stronger effect = lower value
[17] = S. cerevisiae deletion strains, locus YER133W, strain GLC7, stronger effect = lower value
[18] = S. cerevisiae deletion strains, locus YFL009W, strain cdc4, stronger effect = lower value
[19] = S. cerevisiae deletion strains, locus YFL029C, strain CAK1, stronger effect = lower value
[20] = S. cerevisiae deletion strains, locus YFR003C, strain YPI1, stronger effect = lower value
[21] = S. cerevisiae deletion strains, locus YFR019W, strain FAB1, stronger effect = lower value
[22] = S. cerevisiae deletion strains, locus YFR028C, strain CDC14, stronger effect = lower value
[23] = S. cerevisiae deletion strains, locus YGR040W, strain KSS1, stronger effect = lower value
[24] = S. cerevisiae deletion strains, locus YGR052W, strain FMP48, stronger effect = lower value
[25] = S. cerevisiae deletion strains, locus YGR092W, strain DBF2, stronger effect = lower value
[26] = S. cerevisiae deletion strains, locus YHR030C, strain SLT2, stronger effect = lower value
[27] = S. cerevisiae deletion strains, locus YHR079C, strain IRE1, stronger effect = lower value
[28] = S. cerevisiae deletion strains, locus YHR082C, strain KSP1, stronger effect = lower value
[29] = S. cerevisiae deletion strains, locus YHR205W, strain SCH9, stronger effect = lower value
[30] = S. cerevisiae deletion strains, locus YIL147C, strain SLN1, stronger effect = lower value
[31] = S. cerevisiae deletion strains, locus YJL095W, strain BCK1, stronger effect = lower value
[32] = S. cerevisiae deletion strains, locus YJL128C, strain PBS2, stronger effect = lower value
[33] = S. cerevisiae deletion strains, locus YJL157C, strain FAR1, stronger effect = lower value
[34] = S. cerevisiae deletion strains, locus YJR016C, strain ILV3, stronger effect = lower value
[35] = S. cerevisiae deletion strains, locus YJR066W, strain TOR1 (second series), stronger effect = lower value
[36] = S. cerevisiae deletion strains, locus YJR066W, strain TOR1, stronger effect = lower value
[37] = S. cerevisiae deletion strains, locus YKL048C, strain ELM1, stronger effect = lower value
[38] = S. cerevisiae deletion strains, locus YKL067W, strain YNK1, stronger effect = lower value
[39] = S. cerevisiae deletion strains, locus YKL101W, strain HSL1, stronger effect = lower value
[40] = S. cerevisiae deletion strains, locus YKL193C, strain SDS22, stronger effect = lower value
[41] = S. cerevisiae deletion strains, locus YKL203C, strain TOR2, stronger effect = lower value
[42] = S. cerevisiae deletion strains, locus YLR113W, strain HOG1, stronger effect = lower value
[43] = S. cerevisiae deletion strains, locus YLR133W, strain CKI1, stronger effect = lower value
[44] = S. cerevisiae deletion strains, locus YLR403W, strain SFP1, stronger effect = lower value
[45] = S. cerevisiae deletion strains, locus YML070W, strain DAK1, stronger effect = lower value
[46] = S. cerevisiae deletion strains, locus YMR001C, strain CDC5, stronger effect = lower value
[47] = S. cerevisiae deletion strains, locus YMR205C, strain PFK2 (second series), stronger effect = lower value
[48] = S. cerevisiae deletion strains, locus YMR277W, strain FCP1, stronger effect = lower value
[49] = S. cerevisiae deletion strains, locus YNL006W, strain LST8, stronger effect = lower value
[50] = S. cerevisiae deletion strains, locus YNL020C, strain ARK1, stronger effect = lower value
[51] = S. cerevisiae deletion strains, locus YNL161W, strain CBK1, stronger effect = lower value
[52] = S. cerevisiae deletion strains, locus YNL183C, strain NPR1, stronger effect = lower value
[53] = S. cerevisiae deletion strains, locus YNL207W, strain RIO2, stronger effect = lower value
[54] = S. cerevisiae deletion strains, locus YNL222W, strain SSU72, stronger effect = lower value
[55] = S. cerevisiae deletion strains, locus YNL307C, strain MCK1 (second series), stronger effect = lower value
[56] = S. cerevisiae deletion strains, locus YOL078W, strain AVO1, stronger effect = lower value
[57] = S. cerevisiae deletion strains, locus YOL136C, strain PFK27, stronger effect = lower value
[58] = S. cerevisiae deletion strains, locus YOR061W, strain CKA2, stronger effect = lower value
[59] = S. cerevisiae deletion strains, locus YOR119C, strain RIO1, stronger effect = lower value
[60] = S. cerevisiae deletion strains, locus YOR231W, strain MKK1, stronger effect = lower value
[61] = S. cerevisiae deletion strains, locus YOR329C, strain SCD5, stronger effect = lower value
[62] = S. cerevisiae deletion strains, locus YPL031C, strain PHO85, stronger effect = lower value
[63] = S. cerevisiae deletion strains, locus YPL153C, strain RAD53, stronger effect = lower value
[64] = S. cerevisiae deletion strains, locus YPL204W, strain HRR25, stronger effect = lower value
[65] = S. cerevisiae deletion strains, locus YPL209C, strain IPL1, stronger effect = lower value
[66] = S. cerevisiae deletion strains, locus YPL256C, strain CLN2, stronger effect = lower value
[67] = S. cerevisiae deletion strains, locus YPR025C, strain CCL1, stronger effect = lower value
[68] = S. cerevisiae deletion strains, locus YPR106W, strain ISR1, stronger effect = lower value
[69] = S. cerevisiae deletion strains, locus YPR111W, strain DBF20, stronger effect = lower value
[70] = S. cerevisiae deletion strains, strain NNK1, stronger effect = lower value
[71] = S. cerevisiae deletion strains, strain TSCII, stronger effect = lower value

Measured: normalized growth

N#CC(C#N)=NNc1ccc(C(F)(F)F)cc1
active: [1] 0.135 | [2] 0.148 | [3] 0.135 | [4] 0.147 | [5] 0.168 | [6] 0.178 | [7] 0.311 | [8] 0.124 | [9] 0.152 | [10] 0.126 | [11] 0.131 | [12] 0.255 | [13] 0.138 | [14] 0.178 | [15] 0.116 | [16] 0.116 | [17] 0.11 | [18] 0.132 | [19] 0.138 | [20] 0.339 | [21] 0.12 | [22] 0.144 | [23] 0.113 | [24] 0.129 | [25] 0.105 | [26] 0.144 | [27] 0.155 | [28] 0.169 | [29] 0.0194 | [30] 0.397 | [31] 0.116 | [32] 0.149 | [33] 0.106 | [34] 0.13 | [35] 0.116 | [36] 0.146 | [37] 0.134 | [38] 0.113 | [39] 0.112 | [40] 0.118 | [41] 0.132 | [42] 0.166 | [43] 0.109 | [44] 0.0217 | [45] 0.106 | [46] 0.133 | [47] 0.104 | [48] 0.119 | [49] 0.194 | [50] 0.128 | [51] 0.137 | [52] 0.141 | [53] 0.155 | [54] 0.131 | [55] 0.133 | [56] 0.117 | [57] 0.111 | [58] 0.108 | [59] 0.119 | [60] 0.126 | [61] 0.187 | [62] 0.116 | [63] 0.107 | [64] 0.115 | [65] 0.135 | [66] 0.179 | [67] 0.154 | [68] 0.116 | [69] 0.122 | [70] 0.124 | [71] 0.137

N#C/C(=N/Nc1ccc(C(F)(F)F)cc1)C(=O)C1CC1
inactive: S. cerevisiae deletion strains, locus YAL013W, strain DEP1, stronger effect = lower value 0.942 | [1] 0.952 | [2] 0.947 | [3] 0.941 | [4] 0.942 | [5] 0.942 | S. cerevisiae deletion strains, locus YBR229C, strain ROT2, stronger effect = lower value 0.96 | S. cerevisiae deletion strains, locus YCL061C, strain MRC1, stronger effect = lower value 0.978 | [6] 0.953 | [7] 0.938 | [8] 0.976 and 0.966 | [9] 0.937 | [10] 0.937 | [11] 0.904 | [12] 0.953 | [13] 0.95 | S. cerevisiae deletion strains, locus YDR150W, strain NUM1, stronger effect = lower value 0.928 | [14] 0.97 | [15] 0.932 | [16] 0.88 | [17] 0.93 | [18] 0.942 | [19] 0.945 | [20] 0.95 | [21] 0.92 | [22] 0.964 | [23] 0.905 | [24] 0.922 | S. cerevisiae deletion strains, locus YGR078C, strain PAC10, stronger effect = lower value 0.957 | [25] 0.855 | S. cerevisiae deletion strains, locus YGR229C, strain SMI1, stronger effect = lower value 0.948 | [27] 0.958 | [28] 0.989 | S. cerevisiae deletion strains, locus YHR087W, strain rtc3, stronger effect = lower value 0.951 | [29] 0.889 | [30] 0.941 | [31] 0.913 | [32] 0.924 | [33] 0.94 | S. cerevisiae deletion strains, locus YJL187C, strain SWE1, stronger effect = lower value 0.98 | [34] 0.931 | S. cerevisiae deletion strains, locus YJR043C, strain POL32, stronger effect = lower value 0.952 | [35] 0.897 | [36] 0.997 | S. cerevisiae deletion strains, locus YJR075W, strain HOC1, stronger effect = lower value 0.975 | [37] 0.928 | [38] 0.904 | [39] 0.874 | [40] 0.943 | [41] 0.996 | S. cerevisiae deletion strains, locus YLR058C, strain SHM2 (second series), stronger effect = lower value 0.975 | [43] 0.909 | [44] 0.898 | [45] 0.895 | [46] 0.95 | [47] 0.917 | S. cerevisiae deletion strains, locus YMR219W, strain ESC1, stronger effect = lower value 0.986 | S. cerevisiae deletion strains, locus YMR263W, strain SAP30, stronger effect = lower value 0.956 | [48] 0.937 | [49] 0.947 | [50] 0.914 | S. cerevisiae deletion strains, locus YNL128W, strain TEP1, stronger effect = lower value 0.956 | S. cerevisiae deletion strains, locus YNL153C, strain GIM3, stronger effect = lower value 0.981 | [51] 0.949 | [52] 0.941 | [53] 0.95 | [54] 0.947 | S. cerevisiae deletion strains, locus YNL298W, strain CLA4 (second series), stronger effect = lower value 0.842 | [55] 0.905 | S. cerevisiae deletion strains, locus YNL322C, strain KRE1, stronger effect = lower value 0.981 | [56] 0.936 | [57] 0.866 | [58] 0.926 | [59] 0.973 | [60] 0.89 | [61] 0.958 | [62] 0.922 | S. cerevisiae deletion strains, locus YPL055C, strain LGE1, stronger effect = lower value 0.83 | [63] 0.929 | [64] 0.894 | [65] 0.955 | [66] 0.977 | [67] 0.95 | [68] 0.951 | [69] 0.912 | S. cerevisiae deletion strains, locus YPR135W, strain CTF4, stronger effect = lower value 0.829 | [70] 0.971 | [71] 0.947 | S. cerevisiae strains, strain wild type, stronger effect = lower value 0.943
active: S. cerevisiae deletion strains, locus YDL134C, strain PPH21, stronger effect = lower value 0.791 | S. cerevisiae deletion strains, locus YEL061C, strain CIN8, stronger effect = lower value 0.857 | S. cerevisiae deletion strains, locus YLR039C, strain RIC1, stronger effect = lower value 0.565 | S. cerevisiae deletion strains, locus YLR085C, strain ARP6, stronger effect = lower value 0.503 | [42] 0.835 | S. cerevisiae deletion strains, locus YLR262C, strain YPT6, stronger effect = lower value 0.68 | S. cerevisiae deletion strains, locus YML094W, strain GIM5, stronger effect = lower value 0.841 | S. cerevisiae deletion strains, locus YMR307W, strain GAS1, stronger effect = lower value 0.535 | S. cerevisiae deletion strains, locus YNR030W, strain Alg12, stronger effect = lower value 0.773 | S. cerevisiae deletion strains, locus YPL241C, strain CIN2, stronger effect = lower value 0.76
0.482 (active) and 1.02 (inactive): [26]
